± gives the standard deviation of the averaged measurements. In all, about 33,000 sequences were measured (“E-score (rank enrichment, -0.5 to 0.5)”: median about -0.0075, highest 2% from about 0.23 on). Many of the other results were omitted from the sample, so the highest values are more common in it than they were.
What follows are sequences tested on WT Max(13-93) synthetic (M65Nle) (assay: PBM 8-mer E-score (E-score (rank enrichment, -0.5 to 0.5)); higher = stronger preferential binding).
Procedure: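 Protein binding microarray (universal PBM chip covering all 10-mers in fixed probe flanks) with chemically synthesized human Max(13-93) bHLH-LZ analogs (not full-length Max) bearing noncanonical residues (hArg, Tha, Aib, Nle at 65) and aromatic Cys staples. Read-out per 8-mer (and its reverse complement): E-score (rank-based enrichment, -0.5 to 0.5) and Z-score of median probe intensity.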

Sequence | PBM 8-mer E-score
AGGGCTAT | -0.0385 ± 0.038
CACATAAA | 0.106 ± 0.099
GCGGGCCA | -0.176 ± 0.11
CACATGGA | 0.37 ± 0.02
CGCGGAAA | -0.0276 ± 0.059
CGTATTCC | -0.096 ± 0.036
ATCTTACG | -0.013 ± 0.042
CTGTTATA | 0.055 ± 0.085
CACCTTTC | 0.0495 ± 0.029
AGTGCCTG | -0.101 ± 0.011
ACACGCGA | 0.157 ± 0.042
AGGGAATC | -0.0163 ± 0.031
CCAAGGCG | -0.191 ± 0.077
ATAACAAG | 0.223 ± 0.0096
GTTCTCGA | 0.0864 ± 0.12
AACATGTC | 0.12 ± 0.037
GGGGGCTA | -0.0501 ± 0.18
CTGCCAAC | -0.111 ± 0.013
ATGAATGA | 0.126 ± 0.034
GGCAGATA | 0.116 ± 0.062
CACATGTG | 0.435 ± 0.007
AATTAATT | 0.262 ± 0.088

Sequence | PBM 8-mer E-score
CACGCGGA | 0.351 ± 0.014
CATCATGA | 0.0797 ± 0.1
CACGGTCG | -0.27 ± 0.0093
AAATACGC | 0.237 ± 0.027
AACATACC | 0.0333 ± 0.06
AAGATACT | 0.0763 ± 0.011
AGAATCGG | -0.25 ± 0.048
GTCGGAAA | -0.0618 ± 0.062
TCACGTCA | -0.00158 ± 0.0094
ACGTGACA | 0.366 ± 0.014
ACACGCGG | 0.281 ± 0.03
TACGATAA | 0.194 ± 0.094
CCCGCCCA | 0.183 ± 0.043
CCTGTGCG | -0.0525 ± 0.063
TTTATAAA | 0.176 ± 0.057
GCCAGATA | -0.00267 ± 0.056
ACAAACAA | 0.112 ± 0.0055
ACGTGGAA | 0.271 ± 0.053
AACATGGG | 0.231 ± 0.047
AATTAGTA | 0.249 ± 0.075
AACAAGAT | 0.11 ± 0.095
AATTTCTA | 0.172 ± 0.047

Sequence | PBM 8-mer E-score
CTCAAGAG | -0.266 ± 0.032
AGAATGCC | -0.0707 ± 0.0056
ACGGGCTC | -0.297 ± 0.085
ATAAAGTA | 0.18 ± 0.043
ATATAAGA | 0.257 ± 0.1
CGAGCGAG | 0.0998 ± 0.018
AATTAATA | 0.243 ± 0.094
CAACCCTA | 0.00074 ± 0.036
ACATACGC | 0.0685 ± 0.056
CAGTTACG | -0.0592 ± 0.044
CGTGGTAA | 0.246 ± 0.1
ATCACGCG | 0.262 ± 0.0089
ACGTGCAT | 0.378 ± 0.013
CATCATTC | -0.011 ± 0.044
GCGCTCTA | -0.19 ± 0.062
CGAACTTC | -0.102 ± 0.023
AAGACTCT | 0.0105 ± 0.12
ACCATATC | 0.0455 ± 0.019
TATATGAA | 0.15 ± 0.097
AATACATG | 0.243 ± 0.072
CGGGCTCA | -0.237 ± 0.039
ATATAGTG | 0.2556 ± 0.0011

Sequence | PBM 8-mer E-score
ATTATATC | 0.247 ± 0.059
GGTGTATA | 0.108 ± 0.039
GAATGTAA | 0.163 ± 0.13
AATGAACG | 0.163 ± 0.04
ATAAAATA | 0.244 ± 0.0078
GACGTGGA | -0.0291 ± 0.023
CACATATG | 0.185 ± 0.029
ACGTTTTG | 0.101 ± 0.09
AGCTAACT | -0.0391 ± 0.11
ATATATAG | 0.182 ± 0.041
AATAATGC | 0.245 ± 0.095
CTACTAAG | -0.104 ± 0.13
GTGTGCCA | -0.0682 ± 0.094
AGTATAAC | 0.0201 ± 0.0067
CATGCTAC | 0.0659 ± 0.14
ACCATGCA | 0.221 ± 0.0057
ATGGTTTA | 0.161 ± 0.047
ACGTGTTC | 0.278 ± 0.11
TCGTGAAA | -0.119 ± 0.14
ATTAATTG | 0.128 ± 0.089

From the supplement of paper PMC12636033
